The record followed here is PubChem BioAssay (NCI).

Compounds without any hit were thinned out: in the full panel of roughly 83,000, 20% have a hit.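 In brief: 96-well plates, 48 h treatment, single concentration, percent growth endpoint.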 Values without a mark were called inactive. Calls of active or inactive are those of the source. Rule for the calls: active = growth percent below 10; inactive = the rest.

Some test systems named below: SK-MEL-2 melanoma; EKVX NSCLC; SN12C renal; UO-31 renal; TK-10 renal; ACHN renal; CAKI-1 renal; A498 renal; CCRF-CEM leukemia; MOLT-4 leukemia; SR leukemia; RPMI-8226 leukemia; OVCAR-8 ovarian; OVCAR-5 ovarian; OVCAR-4 ovarian; SK-OV-3 ovarian; IGROV1 ovarian; OVCAR-3 ovarian; HS 578T breast; NCI/ADR-RES ovarian.
Common to all, as to experiment: NCI-60 one-dose screen, 48 h (100 = growth as untreated, 0 = no growth, -100 = all killed)
Details in all cases: 10 µM unless noted

As to `CC1=C([Se]CC(OC(=O)CC[Se]c2ccccc2)C(=O)NC(C)(C)C)C(=O)c2ccccc2C1=O` (stereo not given), the growth in the test with SK-MEL-2 melanoma was 9.93% (active); with EKVX NSCLC it was -65.4% (active); in the test with SN12C renal, -62.5% (active); with UO-31 renal it was -12% (active); with TK-10 renal it was -89.8% (active); with ACHN renal, -55.5% (active). Also, the growth was -34.3% (active) in the test with CAKI-1 renal; -26.4% (active) with A498 renal; -10.8% (active) in the test on CCRF-CEM leukemia; -31.6% (active) with MOLT-4 leukemia; -27.7% (active) in the test on SR leukemia; 14.8% in the test on RPMI-8226 leukemia. For the same compound, the growth in the test with OVCAR-8 ovarian is -82% (active); in the test on OVCAR-5 ovarian, -63.1% (active); with OVCAR-4 ovarian, -83.6% (active); in the test with SK-OV-3 ovarian, -98.3% (active); in the test on IGROV1 ovarian it was -19.2% (active); in the test on OVCAR-3 ovarian, -95.9% (active). For the same compound, the growth in the test on HS 578T breast is -19.1% (active); in the test on NCI/ADR-RES ovarian it was -36.3% (active).
`CC(C)(Sc1cc(C(C)(C)C)c(OC(=O)CCCC(=O)O)c(C(C)(C)C)c1)Sc1cc(C(C)(C)C)c(OC(=O)CCCC(=O)O)c(C(C)(C)C)c1`: the growth in the test on SK-MEL-2 melanoma is 55.2%; in the test on EKVX NSCLC, 47.2%; in the test with SN12C renal, 19.6%; in the test on UO-31 renal it was 37.9%; with TK-10 renal, 58.6%; with ACHN renal, 26.9%. In addition, the growth in the test with CAKI-1 renal was 52.8%; in the test with A498 renal it was 66.5%; with CCRF-CEM leukemia it was 37.8%; in the test with MOLT-4 leukemia, 26.6%; with SR leukemia, 61.6%; in the test with RPMI-8226 leukemia, 21.9%. For the same compound, the growth in the test on OVCAR-8 ovarian was 36%; in the test on OVCAR-5 ovarian, 76.2%; with OVCAR-4 ovarian, 79.6%; in the test with SK-OV-3 ovarian it was 91.5%; in the test on IGROV1 ovarian it was 36.6%; in the test on OVCAR-3 ovarian, 21.1%. Also, the growth with HS 578T breast was 57%; with NCI/ADR-RES ovarian, 70%.
With `Cc1ccc2c(c1)=C/C(=C\c1cc(-c3ccccc3)oc1O)C(=O)N=2`, the growth in the test on SK-MEL-2 melanoma is 114%; with EKVX NSCLC it was 92.6%; in the test with SN12C renal, 106%; with UO-31 renal, 100%; in the test with TK-10 renal, 97.6%; in the test with ACHN renal, 105%. Moreover, the growth in the test with CAKI-1 renal was 91.1%; in the test with A498 renal, 96.6%; with CCRF-CEM leukemia, 100%; with MOLT-4 leukemia it was 90.6%; in the test with SR leukemia, 101%; with RPMI-8226 leukemia, 94.2%. Also, the growth with OVCAR-8 ovarian is 104%; in the test with OVCAR-5 ovarian, 97.9%; in the test with OVCAR-4 ovarian it was 105%; with SK-OV-3 ovarian, 111%; in the test with IGROV1 ovarian, 111%; in the test on OVCAR-3 ovarian it was 96.5%. Moreover, the growth was 106% in the test with HS 578T breast and 98.4% in the test with NCI/ADR-RES ovarian.
In the case of `C[C@@H](CO)[C@@H]1CCC=C2CC[C@]3(C)[C@H](CC[C@@H]4[C@@]5(C)CCCNC(C)(C)[C@@H]5CC[C@]43C)[C@H]21`, the growth in the test on SK-MEL-2 melanoma is 52.1%; with EKVX NSCLC, 94.5%; in the test with SN12C renal, 67.3%; with UO-31 renal, 79.7%; in the test with TK-10 renal, 82%; with ACHN renal, 87.2%. The growth with CAKI-1 renal was 47%; in the test with A498 renal it was 76.6%; with CCRF-CEM leukemia, 26.2%; in the test on MOLT-4 leukemia it was 10.3%; with SR leukemia, -29.9% (active); with RPMI-8226 leukemia, -19.8% (active). For the same compound, the growth in the test with OVCAR-8 ovarian is 67.2%; in the test with OVCAR-5 ovarian, 82.9%; in the test on OVCAR-4 ovarian, 48.8%; with SK-OV-3 ovarian, 107%; with IGROV1 ovarian it was 71.3%; with OVCAR-3 ovarian, 69.8%. Also, the growth was 69.8% in the test with HS 578T breast and 80.9% in the test with NCI/ADR-RES ovarian.
`CCOC(=O)Cc1cnc(N/N=C(\C)c2cc3ccccc3o2)s1`: the growth was 113% with SK-MEL-2 melanoma; 85.1% in the test with EKVX NSCLC; 99.1% with SN12C renal; 64.7% with UO-31 renal; 144% in the test on TK-10 renal; 90.7% with ACHN renal. The growth with CAKI-1 renal was 81.6%; in the test with A498 renal, 113%; with CCRF-CEM leukemia, 92.5%; in the test on MOLT-4 leukemia, 55.5%; in the test on SR leukemia it was 106%; with RPMI-8226 leukemia, 98.6%. Besides, the growth in the test with OVCAR-8 ovarian is 94%; in the test with OVCAR-5 ovarian it was 99.7%; in the test with OVCAR-4 ovarian it was 93.5%; in the test on SK-OV-3 ovarian it was 92.1%; with IGROV1 ovarian it was 87.4%; with OVCAR-3 ovarian it was 107%. Moreover, the growth is 100% with HS 578T breast and 103% in the test on NCI/ADR-RES ovarian.
On to `O=C1/C(=C/c2ccccc2Br)COc2ccc(O)cc21`, for which the growth in the test on SK-MEL-2 melanoma is 107%; in the test with EKVX NSCLC it was 96.6%; in the test with SN12C renal, 49.5%; in the test on UO-31 renal, 58.8%; with TK-10 renal it was 105%; with ACHN renal, 74.6%. Besides, the growth was 72.5% in the test on CAKI-1 renal; 113% in the test on A498 renal; 3.07% (active) in the test on CCRF-CEM leukemia; 27.2% with MOLT-4 leukemia; 10.3% with SR leukemia; 1.71% (active) in the test on RPMI-8226 leukemia. The growth in the test with OVCAR-8 ovarian was 55.5%; in the test on OVCAR-5 ovarian it was 91.9%; in the test on OVCAR-4 ovarian, 77.8%; in the test on SK-OV-3 ovarian, 128%; in the test with IGROV1 ovarian it was 78.6%; in the test with OVCAR-3 ovarian, 54.5%. The growth with HS 578T breast is 70.5%; in the test on NCI/ADR-RES ovarian, 46.9%.
As for `CN(C)Cc1ccc(O)c(C(=O)O)c1`, the growth was 124% in the test on SK-MEL-2 melanoma; 101% in the test with EKVX NSCLC; 109% in the test with SN12C renal; 96.4% in the test on UO-31 renal; 70.7% in the test on TK-10 renal; 101% in the test on ACHN renal. The growth with CAKI-1 renal was 92.8%; with A498 renal, 104%; in the test on CCRF-CEM leukemia, 103%; with MOLT-4 leukemia, 101%; in the test with SR leukemia it was 97.8%; in the test with RPMI-8226 leukemia, 104%. The growth with OVCAR-8 ovarian was 108%; in the test with OVCAR-5 ovarian, 108%; in the test on OVCAR-4 ovarian, 118%; in the test with SK-OV-3 ovarian, 106%; in the test with IGROV1 ovarian, 95.6%; in the test on OVCAR-3 ovarian, 111%. Also, the growth is 109% with HS 578T breast and 105% in the test with NCI/ADR-RES ovarian.
